TAG inh: inhibitors of triacylglycerol accumulation. H9c2 cells, Nile Red lipid (TAG) fluorescence; cells loaded with 200 µM oleic acid. inhibition, % at 12.5 µM. 230,000 compounds, 0.66% hits. AID 651582;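 active means pattern-corrected inhibition of lipid staining of at least 50% with the nuclear-stain viability signal not falling by more than 50%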
MIN6 prolif-1: MIN6 beta-cell proliferation induction; MIN6 cells proliferation, ATPlite luminescence, 48 h; cells starved in 0.2% serum; 100% = growth in 10% serum; proliferation, % at 10 µM; 330,000 compounds, 0.29% hits; AID 2380;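 active means compounds whose signal lies at least 3.5 SD above the mean of all wells on their plate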
hiPSC survival: enhancers of human iPSC single-cell survival; hiPSC single-cell survival, ATPlite luminescence; 100% = ROCK inhibitor wells, 0% = DMSO; survival enhancement, % at 20 µM; 360,000 compounds, 0.044% hits; AID 602274; in the data active means survival enhancement above about 18%;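 further: cells exposed to compounds for 16 hours before the ATP read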
MIN6 prolif-2: confirmation of inducers of beta-cell replication in MIN6 cells; shares compounds with MIN6 prolif-1; MIN6 beta-cell proliferation, ATPlite luminescence, 48 h; cells kept in 0.2% serum; scaled between 0.2% and 10% serum; proliferation increase, % at 50 µM; 920 tested, under 10 active; AID 463095;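 active means proliferation increase above 40% at any of the four tested concentrations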
Hits are given with their value; i = inactive; nt = no result shown. Hits are enriched below; roughly 0.71% of the tested compounds scored in any of these assays.

SMILES	TAG inh	MIN6 prolif-1	hiPSC survival	MIN6 prolif-2
Cc1cccc(C)c1NC(=O)CSc1nc(C2CC2)nc2ccccc12	nt	0.0	i	i
Oc1c(C(Nc2cccc(C(F)(F)F)c2)c2ccncc2)ccc2cccnc12 (stereo unspecified)	i	i	i	nt
COc1ccc(Cl)cc1C(=O)OCC(=O)NCCNC(=O)COC(=O)c1cc(Cl)ccc1OC	i	9.7	i	i
CCc1nc2c(OCCOc3ccc(F)cc3)cccn2c1N(C)C(=O)CC(C)C	i	nt	i	nt
O/N=C/c1cn(-c2ccccc2)nn1	nt	7.6	i	i
O=C(NC(c1ccc(-c2ccccc2)cc1)c1cnccn1)C1CCN(Cc2ccc3c(c2)OCO3)CC1 (stereo unspecified)	i	nt	i	nt
Cc1ccc(OCC(=O)N2CC3(C)CC2CC(C)(C)C3)cc1 (stereo unspecified)	i	6.8	i	i
CCOc1cc(-n2cnnn2)c(OCC)cc1NC(=O)c1cnccn1	nt	i	i	nt
COc1ccc(CCn2c(=N)c(S(=O)(=O)c3ccc(C)cc3)cc3c(=O)n4ccccc4nc32)cc1	nt	13.3	i	i
Cc1ccccc1N=Nc1c(N)n[nH]c1N	i	7.2	i	i
CN(C(=O)CN1CCCCCC1)c1c(N)n(Cc2ccccc2)c(=O)[nH]c1=O	i	11.7	i	i
CCOc1ccc2cc(C#N)c(SCC(=O)N3CCOCC3)nc2c1	nt	i	i	nt
COc1ccc(Cl)cc1S(=O)(=O)NC(C)c1cnn(-c2ccccn2)c1C (stereo unspecified)	i	nt	i	nt
O=C1NC(=O)C2C3OC(C(Br)C3Br)C12 (stereo unspecified)	i	nt	i	nt
O=C(N/N=C/c1ccc2c(c1)OCO2)c1cc(-c2ccccc2Cl)nc2ccccc12	nt	i	i	nt
Nc1nc2c(ncn2[C@@H]2O[C@H](CNCc3cnc(N4CCOCC4)s3)[C@@H](O)[C@H]2O)c(=O)[nH]1	nt	nt	i	nt
O=S(=O)(c1cccc2ccccc12)N1CCSC1	nt	i	i	nt
COC(=O)c1c(NC(=O)Cc2cccs2)sc(C)c1C	nt	i	i	nt
CN(C)CCCN1c2ccc3ccccc3c2Sc2cccc(Cl)c21	i	nt	i	nt
CCOC(=O)c1c(NC(=O)Cc2cccs2)sc(C(=O)N2CCCCC2)c1C	i	9.5	i	i
COCCn1cnc2c(c1=O)c1nc3ccccc3nc1n2/N=C/c1ccco1	i	i	i	nt
CCN(CC(=O)Nc1ccc(NC(C)=O)cc1)C(=O)C1(c2ccc(Cl)cc2)CCC1	i	nt	i	nt
N=c1c(C(=O)NCc2ccc3c(c2)OCO3)cc2c(=O)n3ccccc3nc2n1CC1CCCO1 (stereo unspecified)	nt	i	i	nt
CN(Cc1ccccc1)C(=O)CC(=O)N(C)Cc1ccccc1	nt	i	i	nt
CCOC(=O)CSc1nc2ccccc2c(=O)n1C1CCCC1	i	5.3	i	i
SMILES	TAG inh	MIN6 prolif-1	hiPSC survival	MIN6 prolif-2
CCOc1cc(N2CCOCC2)c(OCC)cc1NC(=O)c1cnccn1	i	9.3	i	i
CC(C)(C)OC(=O)[C@H](Cc1ccccc1)NC(=O)c1nc[nH]c1C(=O)N[C@@H](Cc1ccccc1)C(=O)OC(C)(C)C	i	i	i	nt
CCC(C)NCCOCCOc1ccc(Cl)c(C)c1C (stereo unspecified)	i	i	i	nt
O=C1Nc2ccc(S(=O)(=O)N3CCCC3)c3ccc(S(=O)(=O)N4CCCC4)c1c23	i	9.2	i	i
O=C1NC[C@H](Cc2ccccc2)N(C[C@@H]2CCCN2C[C@H](Cc2ccccc2)N2C[C@H](Cc3ccc(O)cc3)N(CCc3ccccc3)C(=O)C2=O)C1=O	nt	nt	i	nt
COc1cc(N)c(Cl)cc1C(=O)OCC(=O)NCC1CCCCC1	i	8.8	i	i
O/N=C/c1cn(-c2ccc(Cl)cc2)nn1	nt	i	i	nt
C=CCN1C(=O)/C(=C2/Sc3ccccc3N2CCCS(=O)(=O)O)SC1=S	i	6.4	i	i
O=C1Nc2ccccc2N=C(c2ccc3c(c2)OCO3)C1N(C(=O)c1ccc2ccccc2c1)C1CC1 (stereo unspecified)	nt	nt	i	nt
O=C(NCCc1cccs1)Nc1ccc2nc([C@@H]3O[C@H](CO)[C@@H](O)[C@H]3O)[nH]c2c1	i	nt	i	nt
CCOC(=O)C1CCN(C(=O)c2ccc(C)o2)CC1	i	9.3	i	i
Cc1cc(NC(=O)CCC(=O)N(Cc2cccs2)C(C)(C)C(=O)NC2CCCCC2)no1	nt	6.2	i	i
COc1ccc(Cn2cc(CN3CC(N4CCN(Cc5ccccc5F)CC4)CS3(=O)=O)nn2)cc1 (stereo unspecified)	nt	nt	i	nt
O=C1C=C(c2ccc(CO)cc2)C[C@@H](c2ccc(F)cc2)C1	i	nt	i	nt
COc1ccc(N(C(=O)CNC(=O)c2cccs2)C(C(=O)NC2CCCC2)c2ccncc2)cc1 (stereo unspecified)	nt	7.3	i	i
C=CCn1c(Cc2c(C)[nH]c3ccccc23)nnc1SCC(=O)NCc1ccc(F)cc1	i	6.9	i	i
CS(=O)(=O)Nc1cccc(-c2cc(NC=O)c3ncc(-c4ccc(F)c(Cl)c4)n3c2)c1	i	nt	i	nt
CCCC[C@@H]1Cc2[nH][nH]c(=O)c2[C@H](c2ccc(C(C)C)cc2)O1	nt	nt	i	nt
CCN(CC(=O)Nc1cc(OC)ccc1OC)Cc1nc2ccccc2c(=O)[nH]1	i	i	i	nt
CC(C)c1ccc(CN2CCC2(C)C(=O)Nc2cnc3ccccc3c2)cc1 (stereo unspecified)	i	nt	i	nt
O=C(CCC1CCCC1)N1CCN(C(=O)C2CC2)CC1	i	i	i	nt
Oc1[nH]c2ccccc2c1N=Nc1nc2ccccc2s1	nt	i	i	nt
CCn1c(Cc2c(C)[nH]c3ccccc23)nnc1SCC(=O)NCc1ccccc1	i	i	i	nt
CCOc1ccc2nc(SCC(=O)N3CCCCCC3)c(C#N)cc2c1	i	5.3	i	i
Cc1ccc2nc(NC(=O)c3ccccn3)sc2c1	i	i	i	nt
SMILES	TAG inh	MIN6 prolif-1	hiPSC survival	MIN6 prolif-2
COCCN(C(=O)CSc1ncccn1)c1c(N)n(Cc2ccccc2)c(=O)[nH]c1=O	i	i	i	nt
CCOC(=O)C1CCN(C(=O)CCC2CCCC2)CC1	i	6.1	i	i
COc1cc(C(=O)N2CCCCC2c2cc(C(=O)Nc3ccccc3Cl)no2)cc(OC)c1C (stereo unspecified)	i	nt	i	nt
CCN(CC)C(=O)C1=C(C)N(Cc2ccccc2)C(=O)C(CC(=O)NCc2ccco2)C1 (stereo unspecified)	i	nt	i	nt
C/C(=N\NS(=O)(=O)c1ccc(C)cc1)c1cc2ccccc2oc1=O	i	8.4	i	i
COc1ccc(C(=O)COC(=O)c2cc([N+](=O)[O-])ccc2N2CCOCC2)c(OC)c1	i	12	i	i
CCOc1ncccc1C(=O)Nc1ccc2c(C)cc(=O)oc2c1	i	8.1	i	i
CCN(CC)S(=O)(=O)c1ccc(OC(C)C)c(NC(=O)C2=COCCO2)c1	i	16	i	i
O=C(NCCc1cccs1)Nc1nnc([C@H]2C[C@H](O)[C@@H](CO)O2)s1	i	nt	i	nt
CCOC(=O)[C@@H](NC(=O)CC[C@H]1O[C@@H](n2ccc(=O)[nH]c2=O)[C@H](O)[C@@H]1O)C(C)C	nt	nt	i	nt
C[C@H]1CN([C@@H](C)CO)C(=O)CCCn2cc(nn2)CO[C@@H]1CN(C)C(=O)Oc1ccccc1	nt	nt	i	nt
COc1ccccc1C(=O)Nc1ccc2c(C)cc(=O)oc2c1	nt	i	i	nt
CC(=O)Nc1cc(-c2cccc(CO)c2)cn2c(-c3ccc(F)cc3)cnc12	i	nt	i	nt
S=c1[nH]nc(-c2ccc3ccccc3n2)n1Cc1ccccc1	nt	8.6	i	i

Compound activity as filed in PubChem.
